This is an account of results in PubChem BioAssay (Tox21).

Records with an inconclusive call do not appear. Entries that show only a call come without a potency. Active and inactive are the calls of the source. Calls follow the shape of the dose curve; as a rule, active = well fitted activation curve with a large enough effect in the repeat runs; inconclusive = weak or mixed curves; inactive = flat fitted curve, though single readings scatter.
Potency is read from the fitted curve at half-maximal effect.

This experiment in a line: A CellTox Green Cytotoxicity Assay to monitor cytotoxicity in HEK293 cells - 24 hour (AID 1224875). Also: nearly all actives have a fitted effect of over 45% in size. The note with it: CellTox Green fluorescence; series mostly up to 76.8 µM. The text has this: National Center for Advancing Translational Sciences [NCATS]
NIH Chemical Genomics Center [NCGC]
U.S. Environmental Protection Agency [EPA]
National Institutes of Environmental Health Sciences [NIEHS]
National Toxicology Program [NTP]
Cell-based models are critical for drug discovery. Determining the natural cytotoxic effects resulting from test compounds is an essential research activity. A CellTox Green Cytotoxicity Assay to monitor cytotoxicity in real time of continues cell culture during 40 hours of the compound treatment was used to screen Tox21 10K library compounds in Hek293 cells. CellTox Green Cytotoxicity Assay is a nonlytic, homogeneous, biofluorescent method to measure cytotoxicity in cell culture after experimental manipulation. The assay system uses a proprietary asymmetric cyanine dye that is excluded from viable cells but preferentially stains the dead cell's DNA. […] Viable cells produce no appreciable increases in fluorescence. Therefore, the fluorescence signal produced by the binding interaction with dead cell DNA is proportional to cytotoxicity.
The mixture of Hek293 cell suspension and reagents were dispensed at 600cells/6 ul/well in 1536-well tissue culture treated black solid bottom plates using a Multidrop dispenser. After the assay plates were incubated at a 37 C/5% CO2 incubator for 5 hours, 23 nL of compounds dissolved in DMSO, positive and negative controls was transferred to the assay plate by a pintool work station. The plates were incubated at 37 C for 40 hours. The fluorescence intensity were measured at 0h, 8h, 16h, 24h, 32h and 40h time points using ViewLux plate reader during compound treatment.
Consider `C=CCN1C[C@H](C(=O)N(CCCN(C)C)C(=O)NCC)C[C@@H]2c3cccc4[nH]cc(c34)C[C@H]21`, for which the Potency result was “inactive”.

`COc1nc(N)nc2nc[nH]c12`: the Potency result was “inactive”.

`O=S(=O)(O)c1ccc2c(N=Nc3ccc(S(=O)(=O)O)c4ccccc34)c(O)c(S(=O)(=O)O)cc2c1`: the activity change is 9.08% [at 6.97 µM, active compounds read high] (inactive).

Turning to `CC(=O)CC(=O)OC(C)(C)C`, the Potency entry is “inactive”.

As for `CCC(=O)c1c(O)cc(O)cc1O`, the Potency entry is “inactive”.

For `CC(=O)OCC(=O)Nc1cc(C#N)cc(NC(=O)COC(C)=O)c1Cl`, the Potency result is “inactive”.

For `CCCCCCCCCOC(=O)CCCCC(=O)OCCCCCCC`, the Potency is 24.5 µM (active).

For `Cc1ccnc(N)c1`, the Potency result was “inactive”.

In the case of `N[C@@H](CSCCCO)C(=O)O`, the activity change is 1.71% [at 15.8 µM, active compounds read high] (inactive).

With `CC1=C(C(=O)O)N2C(=O)[C@@H](NC(=O)[C@H](N)c3ccccc3)[C@H]2SC1`, the Potency entry is “inactive”.

`O=C(O)CNC(=O)CNC(=O)CNC(=O)CSC(=O)c1ccccc1`: the Potency entry is “inactive”.

As for `CCC(C(=O)OCCN1CCOC(c2ccccc2)C1C)c1ccccc1` (stereo not given), the Potency result is “inactive”.

For the compound `CC1OCCC1=O` (stereo not given), the Potency result was “inactive”.

For the compound `C=CC/C=C/C`, the Potency result is “inactive”.

Regarding `CCOCCOCC`, the Potency entry was “inactive”.

Turning to `CC(O)COC(C)(C)C` (stereo not given), the Potency entry is “inactive”.

`ONc1ccccc1`: the Potency result was “inactive”.

With `CC(=O)CCC1=C(C)CCCC1(C)C`, the Potency result was “inactive”.

As for `CC(Oc1cc(Cl)ccc1Cl)C(=O)O` (stereo not given), the Potency entry was “inactive”.

In the case of `CO[Si](CCCn1c(=O)n(CCC[Si](OC)(OC)OC)c(=O)n(CCC[Si](OC)(OC)OC)c1=O)(OC)OC`, the Potency entry was “inactive”.

For `CC(C)Nc1ccccc1`, the Potency result is “inactive”.

For `CC(C)COC(=O)c1ccccc1`, the Potency entry is “inactive”.

For `CC1(C)Cc2cccc(N)c2O1`, the Potency result was “inactive”.

`Cn1c(=O)c2[nH]c(Br)nc2n(C)c1=O`: the Potency entry was “inactive”.

For `CC(C)=CCC/C(C)=C/COC=O`, the Potency entry is “inactive”.

On to `O=C(O)[C@H](O)c1ccccc1`, for which the Potency result was “inactive”.

With `O=C(CCCCC(=O)Nc1c(I)cc(I)c(C(=O)O)c1I)Nc1c(I)cc(I)c(C(=O)O)c1I`, the Potency result is “inactive”.

Consider `O=C(NCN1CCOCC1)c1cnccn1`, for which the Potency entry is “inactive”.

As for `CCCC(=O)OC/C=C(\C)CCC=C(C)C`, the Potency is 54.9 µM (active).

Regarding `COP(=O)(O)OP(=O)(O)OC`, the Potency result is “inactive”.

For the compound `NCCOCCN`, the Potency entry is “inactive”.

As to `CCCC(=O)Nc1ccc(OCC(O)CNC(C)C)c(C(C)=O)c1` (stereo not given), the Potency result is “inactive”.

As to `CCN1CCCC1CN` (stereo not given), the Potency result is “inactive”.

Take `CC1CCc2c(N3CCC(O)CC3)c(F)cc3c(=O)c(C(=O)O)cn1c23` (stereo not given): the Potency entry was “inactive”.

For the compound `CC(C)NC(=O)c1ccc(C=O)cc1`, the Potency entry was “inactive”.

Turning to `CCn1cc(C(=O)O)c(=O)c2cnc(N3CCCC3)nc21`, the activity change was 4.09% [at 6.97 µM, active compounds read high] (inactive).

As to `CC(CO)(CO)CO`, the Potency result is “inactive”.

`c1ccc(-c2nn[nH]n2)cc1`: the Potency entry was “inactive”.

As for `CO[C@@]1(NC(=O)Cc2cccs2)C(=O)N2C(C(=O)O)=C(COC(N)=O)CS[C@@H]21`, the Potency result was “inactive”.

Turning to `O=C=NCC1CCCC(CN=C=O)C1` (stereo not given), the Potency entry is “inactive”.
